eIF4E-4G inh: eIF4E/eIF4G interaction inhibition in translation initiation; P63073+Q04637; TR-FRET eIF4E-eIF4GI(517-606) binding, 2 h; inhibition, % at 21.7 µM; 220,000 compounds, 0.37% hits;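 also: 0% = full FRET control wells and 100% = background wells lacking eIF4GI fragment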
Target sequence (P63073 whole entry, looked up, the tested form may be a part): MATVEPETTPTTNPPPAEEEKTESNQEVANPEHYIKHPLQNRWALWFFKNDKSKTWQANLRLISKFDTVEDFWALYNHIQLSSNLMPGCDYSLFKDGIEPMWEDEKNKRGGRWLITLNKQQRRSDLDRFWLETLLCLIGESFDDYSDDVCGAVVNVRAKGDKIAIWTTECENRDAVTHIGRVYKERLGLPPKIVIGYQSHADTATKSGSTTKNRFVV
Target sequence (Q04637 whole entry, looked up, the tested form may be a part): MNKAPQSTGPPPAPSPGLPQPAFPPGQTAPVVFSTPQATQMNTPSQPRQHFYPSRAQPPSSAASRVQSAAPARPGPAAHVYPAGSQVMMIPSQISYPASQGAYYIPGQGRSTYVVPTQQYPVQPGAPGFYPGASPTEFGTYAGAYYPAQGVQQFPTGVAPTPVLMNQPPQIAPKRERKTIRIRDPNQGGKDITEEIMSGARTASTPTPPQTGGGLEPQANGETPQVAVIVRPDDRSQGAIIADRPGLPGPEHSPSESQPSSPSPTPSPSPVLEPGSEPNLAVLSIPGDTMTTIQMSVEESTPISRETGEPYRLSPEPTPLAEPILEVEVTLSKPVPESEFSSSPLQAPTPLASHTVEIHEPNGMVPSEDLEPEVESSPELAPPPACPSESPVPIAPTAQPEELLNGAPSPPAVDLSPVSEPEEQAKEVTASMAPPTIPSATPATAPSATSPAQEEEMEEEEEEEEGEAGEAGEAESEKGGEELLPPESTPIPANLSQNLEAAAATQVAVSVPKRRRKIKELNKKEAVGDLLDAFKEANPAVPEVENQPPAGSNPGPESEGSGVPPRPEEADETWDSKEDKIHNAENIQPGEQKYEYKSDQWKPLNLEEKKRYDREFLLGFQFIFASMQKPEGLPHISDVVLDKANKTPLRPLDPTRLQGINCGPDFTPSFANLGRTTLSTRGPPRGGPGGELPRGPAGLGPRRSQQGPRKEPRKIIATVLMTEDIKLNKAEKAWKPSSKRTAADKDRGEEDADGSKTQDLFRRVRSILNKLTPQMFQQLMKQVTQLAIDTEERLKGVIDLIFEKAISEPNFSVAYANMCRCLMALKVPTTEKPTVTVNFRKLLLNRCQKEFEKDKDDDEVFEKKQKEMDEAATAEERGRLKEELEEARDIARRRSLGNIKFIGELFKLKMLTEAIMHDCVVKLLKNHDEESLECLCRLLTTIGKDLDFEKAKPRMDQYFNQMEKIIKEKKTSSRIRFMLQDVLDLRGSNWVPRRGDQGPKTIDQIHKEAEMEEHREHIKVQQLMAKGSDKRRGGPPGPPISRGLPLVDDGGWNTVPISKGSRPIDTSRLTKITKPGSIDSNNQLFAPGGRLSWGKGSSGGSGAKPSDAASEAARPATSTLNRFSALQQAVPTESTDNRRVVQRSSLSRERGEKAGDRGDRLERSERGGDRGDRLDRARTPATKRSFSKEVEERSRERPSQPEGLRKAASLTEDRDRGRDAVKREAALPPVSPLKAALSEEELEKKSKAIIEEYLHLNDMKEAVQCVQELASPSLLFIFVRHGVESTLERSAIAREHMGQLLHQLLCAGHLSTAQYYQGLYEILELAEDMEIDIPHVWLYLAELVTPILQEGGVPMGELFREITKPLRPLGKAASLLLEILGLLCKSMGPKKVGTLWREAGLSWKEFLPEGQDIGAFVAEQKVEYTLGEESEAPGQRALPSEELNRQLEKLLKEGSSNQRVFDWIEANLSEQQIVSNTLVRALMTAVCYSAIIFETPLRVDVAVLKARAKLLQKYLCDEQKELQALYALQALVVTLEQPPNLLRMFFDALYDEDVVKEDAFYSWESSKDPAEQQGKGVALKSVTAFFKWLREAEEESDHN
Bim-Mcl-1: disrupts Bim peptide binding to human Mcl-1; Q07820; Bead-based flow cytometry, Bim peptide-Mcl-1 binding; inhibition, % at 10 µM; 190,000 compounds, 0.1% hits; in the data active = inhibition above about 40%;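 also: 0% = no compound tracer wells and 100% = peptide blocker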
Mcl1-Bid inh: Mcl-1/Bid interaction inhibition | 220,000 compounds, 0.97% hits | TR-FRET Mcl-1/Bid-Dy647 peptide binding, 1536-well | AID 1021 | inhibition, % at 21.7 µM | Q07820;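 active = compounds that cut the binding signal by more than half at the single screening dose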;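 also: His-tagged Mcl-1 with europium anti-His antibody binding Bid BH3 peptide; 0% = Mcl-1 plus peptide wells and 100% = peptide-only wells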
14-3-3 Bad inh: disrupts binding of bovine 14-3-3 zeta to phospho-Bad peptide; 220,000 compounds, 0.71% hits; TR-FRET 14-3-3zeta/Dy647-pBad peptide displacement, 1 h; P63103; inhibition, % at 21.7 µM;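 active = inhibition above about 70%, limit read from the data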;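 also: 0% = full 14-3-3 plus peptide FRET controls and 100% = background without 14-3-3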
p47phox inh: blocks human p47phox regulatory protein of NADPH oxidases; p47phox/p22phox peptide binding, fluorescence polarization, 2 h; inhibition, % at 24.7 µM; 220,000 compounds, 0.53% hits;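 also: 0% = p47phox with labelled peptide and 100% = labelled peptide alone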
Mcl1-Noxa inh: disrupts binding of human Mcl-1 to Noxa peptide; Q07820; TR-FRET Mcl-1/Noxa peptide binding, 2 h; inhibition, % at 21.7 µM; 220,000 compounds, 1.5% hits; AID 1022;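 active = compounds that cut the protein-peptide binding signal by more than 50% relative to plate controls in a single-dose test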;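 also: His-tagged Mcl-1 with rhodamine Noxa BH3 peptide and terbium anti-His antibody; 0% = Mcl-1 plus Noxa peptide wells and 100% = peptide-only wells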
Starred values were filed as active, the others as inactive; · = not tested or not shown; [ ] = another dose, or the depositor's remark. Hits are enriched below; roughly 3.3% of the tested compounds scored in any of these assays.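 The calls were made as follows, unless noted: active = inhibition above about 30% (limit read from the data); inactive = the rest.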

SMILES | eIF4E-4G inh | Bim-Mcl-1 | Mcl1-Bid inh | 14-3-3 Bad inh | p47phox inh | Mcl1-Noxa inh
CC(=O)Nc1ccc(S(=O)(=O)NC2(C(F)(F)F)C(=O)Nc3c2c(=O)n(C)c(=O)n3C)cc1 (centres undefined) | 5.8 | 0.0 | -128.7 | 9.3 | -9.3 | 52.4*
O=C(NCCCl)Nc1cccc(Br)c1 | 0.9 | 0.0 | -16.9 | -2.2 | -0.1 | 23.6
O=C(c1ccc2c(c1)C(=O)N(CCCO)C2=O)c1ccc2c(c1)C(=O)N(CCCO)C2=O | 0.6 | -2.0 | -9.4 | 0.9 | 0.9 | 0.7
COc1cccc(CN2C(=O)c3cccc(N)c3C2=O)c1 | 13.0 | -1.0 | -5.7 | -14.9 | -10.6 | 1.7
Cc1ccnc(NS(=O)(=O)c2ccc3c(c2)CCO3)c1 | 88.2* | · | -31.1 | 5.2 | -9.8 | 14.1
O=C(O)CCN1C(=O)/C(=C\c2ccncc2)SC1=S | -6.5 | 0.0 | -36.4 | -15.3 | -2.3 | -8.4
Cc1ccc([N+](=O)[O-])cc1-c1ccc(/C=N/NC(=O)c2cc3c(ccc4ccccc43)o2)o1 | -22.3 | 0.0 | -13.0 | 85.3*[fluorescence artefact?] | -38.2 | 6.3
CCN1CCN(c2cc(SC(C)C)nc(-c3ccc(OC)cc3)n2)CC1 | 1.6 | 0.0 | 2.7 | 71.1*[fluorescence artefact?] | -6.4 | 20.1
COc1ccc(CCN=C(N)NS(=O)(=O)c2ccc(C)cc2)cc1OC | 1.7 | 0.0 | -0.1 | -2.9 | 0.6 | 55.4*
CC(NC(=O)Nc1ccccn1)N1C(=O)C2C3C=CC(C3)C2C1=O (centres undefined) | -7.6 | 48.0* | -11.1 | 0.6 | -7.3 | -4.5
O=C(Nc1ccccc1-c1ccccc1)C(c1ccccc1)c1ccccc1 | -9.5 | -1.0 | -2.5 | -13.8 | -1.9 | 5.7
Cc1ccc(N(CCC(=O)Nc2nnc(C3CC3)s2)S(=O)(=O)c2ccccc2)cc1 | 3.2 | -2.0 | -27.9 | -19.9 | 4.0 | 4.0
COc1ccc(/C=N/NC(=O)c2cc(O)c(O)c(O)c2)cc1Cn1cc([N+](=O)[O-])cn1 | 10.7 | 10.0 | -100.9 | 28.1 | -7.5 | 92.5*
O=C(Cn1cnc2scc(-c3cccc([N+](=O)[O-])c3)c2c1=O)NCc1ccco1 | 18.6 | -1.0 | -24.5 | 15.8 | -9.8 | 66.8*
COc1ccc(N/C(=C(/C(Cl)=C(Cl)Cl)[N+](=O)[O-])n2nnc3ccccc32)cc1OC | 0.4 | 2.0 | 74.6* | 23.9 | -4.9 | 35.6
O=C1CNC(=O)N1CC(O)Cn1c2ccccc2c2ccccc21 (centres undefined) | 7.6 | 2.0 | -9.8 | 7.7 | -16.6 | 0.1
Cc1ccc(S(=O)(=O)c2c(N)n(/N=C/c3ccco3)c3nc4ccccc4nc23)cc1 | -4.1 | -8.0 | -4.8 | -4.6 | -111.8 | 16.8
Cc1cc(O)c(C(C)C)cc1N=Nc1ccccc1C(=O)O | 2.3 | · | -74.6 | -0.5 | -94.4 | 18.6
CCC1(C)Cc2c(sc3nnn(CC(=O)Nc4ccccc4C)c(=O)c23)CO1 (centres undefined) | 0.1 | 0.0 | 18.6 | -5.1 | -4.7 | 53.5*
O=C1c2cccc3cccc(c23)C(=O)N1c1ccc2ncccc2c1 | 6.5 | 6.0 | 7.6 | 73.8* | 34.5* | -12.5
O=C(O)c1cccc(Cn2c(Cl)c(/C=N/NC(=O)c3cc4ccccc4cc3O)sc2=O)c1 | 6.2 | · | 50.1 | 9.1 | -59.4 | 87.5*
CCOc1ccc(CN2CCC(C(=O)N3CCN(c4ccccc4F)CC3)CC2)cc1OC | 7.9 | -2.0 | 34.4 | 73.7* | -8.2 | 19.6
COc1ccc(-c2cc(C(F)(F)F)nc(SCC(=O)N3CCOCC3)n2)cc1OC | 11.4 | 0.0 | -4.1 | -8.4 | -1.3 | 3.4
O=C(Nc1ccc(NC(=O)C2CCCCC2)nc1)c1cccs1 | 1.3 | -1.0 | -13.9 | -11.5 | -3.6 | 6.3
Nc1nnc(CC(=O)N/N=C/c2cccc(OCCOc3ccccc3)c2)s1 | -8.0 | 0.0 | 51.4* | 11.5 | -8.8 | -5.7
SMILES | eIF4E-4G inh | Bim-Mcl-1 | Mcl1-Bid inh | 14-3-3 Bad inh | p47phox inh | Mcl1-Noxa inh
COC(=O)CCN(C(=O)c1cccc(OC(C)=O)c1)c1ccccn1 | -14.6 | -4.0 | 52.1* | -13.6 | -38.8 | -0.5
COc1cc(/C=N/NC(=O)Cc2csc(N3CCOCC3)n2)cc(OC)c1O | 2.7 | 3.0 | 11.4 | 1.8 | 9.9 | 58.1*
Brc1cccc2sc(N3CCN(c4ccccc4)CC3)nc12 | -4.0 | -1.0 | -21.4 | 87.1* | -16.1 | 6.8
O=C(NCC1CC1)Nc1cccs1 | 5.3 | · | -46.8 | -1.7 | -4.7 | 0.1
CCN(CC)C(=N)N1c2ccccc2CCC1C (centres undefined) | -3.1 | 3.0 | -15.1 | -6.9 | 6.8 | 11.4
CC1(NC(=S)N(CCO)CCO)CCS(=O)(=O)C1 (centres undefined) | -2.2 | -19.0 | -96.5 | -2.4 | 0.4 | -5.3
COc1cc(/C=C/C(=O)OCC(=O)NCC2CCCO2)ccc1OCC#N (centres undefined) | 2.2 | 0.0 | -2.8 | -5.4 | -0.5 | 11.6
CC1(C)CC2CC(C)(CN2C(=O)c2ccccc2)C1 (centres undefined) | -1.6 | 1.0 | -4.8 | -2.2 | -2.0 | -2.5
Cc1ccccc1CCN(C(=O)Cn1nnc2ccccc21)C(C(=O)NCC1CCCO1)c1nc2ccccc2n1C (centres undefined) | -3.1 | -4.0 | 17.2 | 2.2 | 45.1* | 0.3
CC(C)C(=O)N1CCN(c2ccccc2NC(=O)c2cc([N+](=O)[O-])ccc2N2CCOCC2)CC1 | 4.9 | 0.0 | -27.9 | -9.8 | -1.7 | -4.1
O=C(CN1CCCCC1)Nc1c2c(nc3ccccc13)N(c1ccccc1)CC2 | 8.3 | 1.0 | -58.6 | 71.2* | 23.0 | -28.7
Cc1ccc(C(=O)NCC(=O)N2CCN(c3ncccn3)CC2)s1 | -7.1 | 0.0 | 65.3* | 7.5 | -5.8 | 19.1
CN1CCN(C2=C(Cl)C(=O)C(c3cnc(N4CCCCC4)s3)=C(Cl)C2=O)CC1 | 53.6*[fluorescence artefact?] | 32.0 | 79.3* | 82.5*[fluorescence artefact?] | 47.5* | 98.2*
O=C(c1ccco1)N1CCN(Cc2ccc(Cl)cc2)CC1 | 4.6 | -1.0 | 31.1 | 78.2* | -3.9 | 17.9
Cc1ccc(CNc2ccc(O)cc2)cc1 | -2.2 | 1.0 | -18.5 | 6.8 | 12.7 | 51.8*
COc1ccc(NC(=O)c2cc(C3CC3)on2)c(OC)c1 | 1.4 | -3.0 | 85.3* | 4.8 | -8.6 | -5.3
Nc1[nH]n(-c2ccccc2)c(=O)c1N=Nc1ccccc1 | -1.0 | · | -21.0 | -3.3 | -0.6 | 3.0
CN1CCN(c2ncnc3c2[nH]c2ccc(F)cc23)CC1 | 2.9 | -5.0 | -9.9 | 1.2 | -1.4 | 37.0
Cn1nc(CC(=O)Nc2ccc(N3CCN(C(=O)OC(C)(C)C)CC3)cc2)c2ccccc2c1=O | -2.7 | 0.0 | 13.2 | 24.7 | 30.9* | 29.2
COc1ccc(CCn2c(SCC(=O)Nc3cc(C)on3)nc3ccsc3c2=O)cc1OC | -93.7 | -1.0 | 37.5 | 19.5 | 48.5* | -12.2
O=C(COC(=O)c1cncc(Br)c1)NCc1ccco1 | -7.2 | -1.0 | -29.9 | -0.5 | 0.2 | 56.4*
FC(F)(F)c1cccc(N2CCN(CC3CC=CCC3)CC2)c1 (centres undefined) | -6.1 | -1.0 | -16.8 | 65.0 | 4.7 | 13.2
CCOC(=O)N1CCN(C(=O)c2cccn3c(=O)c4c5c(sc4nc23)CCCC5)CC1 | -5.8 | -3.0 | -17.6 | -8.1 | -13.4 | 12.4
CC(=O)Nc1ccc(S(=O)(=O)NCC(=O)OC(C)c2ccccc2Cl)cc1 (centres undefined) | 1.1 | -1.0 | -6.2 | 1.1 | -1.1 | -6.5
CCCCNC(=O)c1ccc(S(=O)(=O)c2ccc(Cl)cc2)c(NC(C)=O)c1 | 4.5 | -1.0 | -6.5 | 72.2* | -1.5 | 10.7
Cc1ccc(CC(=O)NCCCn2ccnc2)cc1 | 5.6 | 0.0 | -13.6 | -3.2 | 5.2 | 2.2

Source: PubChem
